# High-throughput results deposited in PubChem BioAssay by National Center for Advancing Translational Sciences (NCATS).
# Cycloheximide cs = affects cycloheximide protein synthesis inhibition readout, counter-screen | cell reporter, cycloheximide protein synthesis inhibition counterscreen | max response, % | 300,000 tested, 12% active; in the data active = max response mostly above about 13%, no sharp cut-off; inactive = mostly below about 14%; also: read at 38.3 µM for the half of the compounds with a filed dose; 0% is about no effect
# TbPYK inhibitor = inhibitors of Trypanosoma brucei pyruvate kinase. Q57TT1. TbPYK enzyme, Kinase-Glo Plus ATP luminescence, 45 min. Potency, µM (series often up to 76.8 µM), for inactives: top-dose activity, negative = inhibition, usual class: inhibitors. 410,000 tested, 0.12% active. AID 624173; also: potency is read from the fitted curve at half-maximal effect; % is scaled to controls: 0 for no effect and ±100 for the full control effect; nearly all actives have a fitted effect of over 50% in size
#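 Readout: single end-point luminescence (Kinase-Glo Plus, 10 min). Reaction conditions were TbPYK/substrate plus 130 uM ADP, 45 min at RT, pH 7.2 TEA buffer. No-enzyme wells served as controls, and data were normalized before concentration-response fitting.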
# LmPK inh = blocks Leishmania mexicana pyruvate kinase activity. purified LmPK, Kinase-Glo ATP luminescence, 1 h. AID 1721. Potency, µM (highest dose often 57.5 µM), without a hit: top-dose activity change, negative = inhibition, most hits filed as inhibitors. 290,000 tested, 0.37% active; also: potency is read from the fitted curve at half-maximal effect; % is scaled to controls: 0 for no effect and ±100 for the full control effect
#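 Purified LmPK (0.1 nM) with 0.5 mM PEP and 0.1 mM ADP in imidazole buffer pH 7.2 with MgCl2/KCl, 1 h at room temperature. ATP formed was read by luciferase luminescence and normalized to no-enzyme and uninhibited controls.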
# FBPA Giardia inh = inhibitors of Giardia lamblia fructose-1,6-bisphosphate aldolase. A8B2U2. purified Giardia FBPA. Potency, µM (highest dose often 59.6 µM), for inactives: at the top dose activity, negative = inhibition, hits mostly inhibitors. 290,000 tested, 0.71% active. AID 2451; also: potency is read from the fitted curve at half-maximal effect; % is scaled to controls: 0 for no effect and ±100 for the full control effect; nearly all actives have a fitted effect of over 55% in size
# Target sequence (A8B2U2 whole entry, looked up): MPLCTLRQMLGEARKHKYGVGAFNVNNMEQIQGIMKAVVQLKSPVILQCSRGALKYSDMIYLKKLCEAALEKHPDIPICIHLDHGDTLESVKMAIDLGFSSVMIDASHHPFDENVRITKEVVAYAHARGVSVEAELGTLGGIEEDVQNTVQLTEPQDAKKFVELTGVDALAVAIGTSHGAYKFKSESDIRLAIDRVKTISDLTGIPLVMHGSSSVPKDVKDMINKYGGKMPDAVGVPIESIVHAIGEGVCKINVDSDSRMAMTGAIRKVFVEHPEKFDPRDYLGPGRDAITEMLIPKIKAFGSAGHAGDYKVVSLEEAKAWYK
#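 40 nM FBPA preincubated 10 min at RT with compound (up to 57.5 uM final), then substrate plus GAPDH/TPI/NAD/arsenate coupling and diaphorase/resazurin added. Fluorescence read after 20 min at RT, 525/598 nm.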
# RE007 growth inh = less growth of the S. pombe RE007 Vpr strain. S. pombe RE007 Vpr strain, BacTiter-Glo ATP luminescence, 24 h. Potency, µM (top dose mostly 92.2 µM), without a hit: at the highest dose activity change, negative = less growth, most hits filed as inhibitors. 360,000 tested, 0.21% active. AID 651644; active = well fitted falling curve with a large enough effect; inconclusive = small, poorly fitted or top-dose-only effect; inactive = no such curve, though single readings can be large or run the other way; also: potency is read from the fitted curve at half-maximal effect; % is scaled to controls: 0 for no effect and ±100 for the full control effect; nearly all actives have a fitted effect of over 50% in size
#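 Fission yeast RE007 carrying one integrated HIV-1 vpr copy, seeded at OD 0.01 in PMG+AL medium with 23 nL pinned compound. Grown 24 h at 30 degrees; viability read by BacTiter-Glo luminescence after 5 min.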
# Shiga inhibitor = blocks Shiga toxin action in Vero cells | AID 2315 | inhibition, % at 38.7 µM | 290,000 tested, 9.2% active | Vero cells, Shiga toxin protein synthesis inhibition reporter; in the data active = inhibition mostly above about 28%, no sharp cut-off; inactive = mostly below about 43%; also: 0% is about no effect
# * = called active by the depositor; ? = inconclusive; · = no result shown; + = active, no number; [ ] = another dose, or the depositor's remark. Many of the other results were omitted from the sample, so hits are more common in it than they were. Unless noted, calls follow the shape of the dose curve; as a rule, active = well fitted curve in the direction sought with a large enough effect; inconclusive = small, poorly fitted or top-dose-only effect, or another doubt; inactive = no such curve, though single readings can be large; an effect the other way counts as inactive or inconclusive.
SMILES,Cycloheximide cs,TbPYK inhibitor,LmPK inh,FBPA Giardia inh,RE007 growth inh,Shiga inhibitor
COc1ccccc1NC(=O)C(=O)Nc1ccccn1,76*,-2%,-14%,3%,-6%,94*
Cc1csc(NC(=O)c2ccc(OCC3CCCO3)cc2)n1 (stereo not drawn),14*,-8%,-7%,-11%,-9%,39
CCN(C(=O)CSc1nc2ccccc2n1Cc1cc(C)ccc1C)c1ccccc1,·,0%,·,·,·,·
COc1cccc(NC(=O)c2sc3nc(C)c(C(=O)Nc4ccc(C)cc4C)c(-c4ccc(C)o4)c3c2N)c1,·,-4%,·,·,·,·
COc1ccccc1-n1c(O)c(/C=N/N2CCCCC2)c(=O)n(-c2ccccc2OC)c1=S,14,-4%,-2%,-9%,0%,33*
Cc1cc(C(=O)Nc2ccc(N3CCOCC3)c(Cl)c2)c(C)o1,34*,4%,-22%,-27%,-15%,42*
O=C(c1ccco1)N1CCN(Cc2nc(-c3cccs3)no2)CC1,11*,-8%,2%,-5%,-1%,35*
COC(=O)CS(=O)(=O)c1nc2ccccc2nc1N1CCCCC1,·,0%,·,·,·,·
Cc1ccnc(NCc2cc(C)ccc2O)c1,19*,-6%,0%,4%,-7%,·
CC1=C(C(=O)Nc2ccccn2)C(c2ccccc2)n2ncnc2N1 (stereo not drawn),15*,9%,5%,0%,8%,11
O=C(N/N=C/c1ccncc1)c1ccccc1[N+](=O)[O-],-6,0%,0%,4%,4%,2
Cc1ccc(NC(=O)Nc2ccccc2C(N)=O)cc1,29*,-17%,16µM*,-2%,·,63*
COc1ccc(OC)c(NC(=O)CCN2CCN(c3ccccc3F)CC2)c1,-2,-1%,-4%,-23%,21%,-13
NCCSC1CC(=O)N(c2ccc(Cl)c(Cl)c2)C1=O (stereo not drawn),16*,5%,-1%,-11%,-56%,36
COc1ccc(-c2cccc(C3C4C=CCCC4(C)C(=O)N3Cc3ccccc3)c2)cc1 (stereo not drawn),10,·,·,-3%,·,24
NNC(=O)CNC(=O)c1cccc(Br)c1,30,2%,-1%,4%,2%,51
CCN1C(=O)/C(=C2/Sc3ccccc3N2CC)SC1=S,-2,-6%,2%,10%,-14%,·
Fc1cccc(Nc2ncnc3sccc23)c1,9.8*,3%,-2%,-2%,·,27
Cc1cc(C(=O)N/N=C/c2ccc([N+](=O)[O-])o2)c(C)o1,1,-1%,4%,-8%,-9%,-2
CC[C@H](C)[C@H](NC(=O)[C@@H]1CCCN1C(=O)[C@H](Cc1cnc[nH]1)NC(=O)[C@@H](NC(=O)[C@H](Cc1ccc(O)cc1)NC(=O)[C@@H](NC(=O)[C@H](CCCN=C(N)N)NC(=O)CNC)C(C)C)[C@@H](C)CC)C(=O)O,-11,·,·,1%,·,-5
O=C(/C=C/c1ccco1)N1CCCC(c2ccccc2)C1 (stereo not drawn),23*,-13%,2%,0%,2%,47*
O=C1CCCN1CCCNc1ncnc2c1cnn2-c1ccc(Cl)cc1,28*,2%,0%,-4%,2%,29*
Cc1[nH]c2ccccc2c1N=Nc1ccc(F)cc1,19*,4%,-4%,-1%,?,45
CCCNC(=O)c1onc(CSc2ccc(Cl)cc2)c1C(=O)NCCOC,·,-12%,·,·,-5%,·
Cc1nc2c(ccc3nc(NC(=O)c4ccc(S(=O)(=O)N(C)C)cc4)sc32)s1,2,5%,5%,2%,-26%,2
SMILES,Cycloheximide cs,TbPYK inhibitor,LmPK inh,FBPA Giardia inh,RE007 growth inh,Shiga inhibitor
C[n+]1cccc(C(=O)N/N=C/c2ccc3c(c2)OCO3)c1,-6,2%,-6%,-20%,-5%,-6
CC(=O)Nc1ccc2c(c1)nc(CN1CCCC1)n2C,-1,5%,11%,?,-11%,-13
O=C(Nc1ccccc1)c1ccc2c(c1)OCCO2,41*,-17%,14µM*,-2%,0%,70*
Nc1cc(-c2ccc(Br)cc2)[nH]n1,11*,-3%,4%,-1%,-2%,25
O=C(COCc1cc(-c2cccs2)on1)Nc1ccc(OC(F)(F)F)cc1,·,0%,·,·,·,·
Cc1ccccc1NC(=O)c1c(C)[nH]c(=S)c(C#N)c1-c1ccco1,-3,-17%,16%,12%,21%,-14
Cc1ccc(OCc2nc(-c3ccccc3)no2)cc1,45*,-23%,-5%,0%,-6%,84*
O=C(c1ccc([N+](=O)[O-])cc1)n1nc(-c2ccccc2)nc1NCc1ccccc1,47*,-2%,1%,-1%,-4%,69*
O=C(Nc1ccc(N2CCOCC2)nc1)c1cccs1,38*,-12%,-4%,-1%,1%,57*
COc1ccc(N/C=C\C(=O)c2ccc3ccccc3c2)cc1,29*,-11%,4%,9%,-1%,24
COc1ccc2c(c1)CC/C2=N\OC(=O)c1ccccc1C,50*,3%,-2%,0%,-9%,135*
Cc1ccc(OCc2cc(C(=O)NCc3cn4ccccc4n3)no2)cc1C,20*,1%,-1%,-11%,5%,37*
COc1ccc(-c2nnc(SCC(=O)c3cccs3)n2-c2ccc(Cl)cc2)cc1,40*,-13%,3%,-1%,-4%,75*
COc1ccc(S(=O)(=O)N2CCCCC2)cc1NC(=O)c1ccc([N+](=O)[O-])o1,23*,-3%,6%,0%,4%,44*
O=[N+]([O-])c1cccnc1N1CCN(Cc2ccc3c(c2)OCO3)CC1,8,-1%,-14%,?,-1%,24
CC1(C)OC2CC3C4CC(F)C5=CC(=O)C=C[C@@]5(C)[C@@]4(F)C(O)C[C@@]3(C)[C@]2(C(=O)CO)O1 (stereo partly drawn),·,·,·,0%,·,·
COc1ccc(-c2csc(-c3ccccc3)n2)c(OC)c1,53*,-2%,2%,0%,-6%,115*
CCCCC/C=C\C/C=C\C/C=C\C=C\C(=O)CCCC(=O)O,·,·,·,-1%,·,·
CCOc1ccc(-c2nnc(SCC(=O)Nc3cccc(OC)c3)nc2-c2ccc(OCC)cc2)cc1,·,1%,·,·,·,·
CC(=O)Nc1sc(NC(=O)c2ccccc2)nc1-c1cccs1,21,-6%,1%,4%,1%,14
CCC(=O)Nc1cc(-c2cn3cccnc3n2)ccc1OC,·,-1%,·,·,·,·
O=C(CCN1CCc2ccccc2C1)Nc1cccc(F)c1,-1,-15%,-1%,?,36%,14
